The results in this text go back to PubChem BioAssay (Tox21).

Results filed as inconclusive are left out. The source made the active and inactive calls. Unless noted, the call rests on the fitted dose curve.
On the % scale 0 is the no-effect control and ±100 the full control effect.

Chain of Estrogen receptor beta (Homo sapiens) (Q92731 whole entry, looked up): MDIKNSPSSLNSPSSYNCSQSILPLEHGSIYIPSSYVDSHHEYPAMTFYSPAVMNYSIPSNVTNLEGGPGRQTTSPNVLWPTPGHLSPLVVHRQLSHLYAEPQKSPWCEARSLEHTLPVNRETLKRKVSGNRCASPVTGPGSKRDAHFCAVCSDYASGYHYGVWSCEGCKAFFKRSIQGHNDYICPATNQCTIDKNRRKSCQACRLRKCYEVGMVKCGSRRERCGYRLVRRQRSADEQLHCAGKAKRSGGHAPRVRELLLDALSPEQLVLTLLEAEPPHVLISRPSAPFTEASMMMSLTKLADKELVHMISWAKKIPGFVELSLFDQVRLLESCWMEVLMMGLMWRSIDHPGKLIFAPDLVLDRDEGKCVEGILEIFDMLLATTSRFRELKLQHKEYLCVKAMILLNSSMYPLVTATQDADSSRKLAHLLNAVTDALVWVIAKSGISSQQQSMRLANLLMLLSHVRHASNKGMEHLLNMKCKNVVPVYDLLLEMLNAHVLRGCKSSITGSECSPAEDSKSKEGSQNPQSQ

Test system in the first experiment: not listed separately
Description: qHTS assay to identify small molecule agonists of the sonic hedgehog signaling (Shh) pathway (AID 1259368).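 Further: NIH/3T3-derived 3T3Gli1-Luc cells carrying a stable Gli1-driven firefly luciferase reporter; nearly all actives have a fitted effect of over 15% in size.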 The note with it: NIH/3T3 Gli1-Luc reporter, luciferase, 24 h; series mostly up to 92.4 µM; activity change: at the top concentration. A digest of the protocol:
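Cells of a mouse NIH/3T3 clone stably expressing luciferase under the Gli1 transcriptional response element are exposed to test chemicals for 24 hr at 37 C. Pathway activation is detected as a rise in luminescence.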
In general terms: qHTS replaces the single test concentration by a dilution series.
For `Nc1nc(-c2ccc([N+](=O)[O-])cc2)cs1`, the “activity change” value is 4.12% (inactive).
Same read-out and setting: next, `Cc1cccc(C)c1NC(=O)c1cc(S(N)(=O)=O)c(Cl)cc1O`: 0.184% [at 42.5 µM, active compounds read high] (inactive); `CCCCCCCCCCCCCOC(=O)CCSCCC(=O)OCCCCCCCCCCCCC`: -0.0494% [at 18.9 µM, active compounds read high] (inactive).
As to `CC(=O)N[C@@H](Cc1ccc(O)cc1)C(=O)O`, the “activity change” value is 0.607% [at 42.5 µM, active compounds read high] (inactive).
On the same count and under the same terms, next, `CCCCCC`: -1.62% (inactive); `Cc1ccccc1S(N)(=O)=O`: 0.0263% (inactive).
Same read-out and setting: with `CCN(CC)CCOC(=O)C(c1ccccc1)c1ccccc1` the figure was -0.721% [at 42.5 µM, active compounds read high] (inactive); with `O=S(=O)(O)CO`, 0.184% (inactive); with `CC(=O)OCC1=C(C(=O)O)N2C(=O)[C@@H](NC(=O)CSc3ccncc3)[C@H]2SC1`, 0.938% [at 42.5 µM, active compounds read high] (inactive).
The same measure, in the same setting: with `O=C(O)CN1C(=O)c2cccc3cccc(c23)C1=O` the figure was -0.541% [at 42.5 µM, active compounds read high] (inactive); with `SCCc1cnccn1`, 0.345% (inactive); with `COc1ccc(C)cc1`, -1.57% (inactive).
Turning to `CC(C)c1ccc(C(=O)N=C(N)N)cc1S(C)(=O)=O`, the “activity change” value is 1.22% [at 42.5 µM, active compounds read high] (inactive).
Same read-out and setting: next, `O=C1OC(=O)c2c(Br)c(Br)c(Br)c(Br)c21`: -3.19% (inactive).
On the same count and under the same terms, with `OCC(CO)n1cnc(-c2ccc(F)cc2)c1-c1ccnc(Oc2ccccc2)n1` the figure was -2.52% (inactive); with `C1CCCCC1`, -0.474% (inactive).
Still for that read-out and setting: with `Cc1c[nH]c2ccccc12` the figure was -0.912% [at 42.5 µM, active compounds read high] (inactive).
On to `O=C(O)CCS`, for which the “activity change” value was 2.56% (inactive).
On the same count and under the same terms, next, `Cc1ccc2nc(N)[nH]c(=O)c2c1Sc1ccncc1`: 0.373% [at 42.5 µM, active compounds read high] (inactive); `O=C(O)CCCc1c[nH]c2ccccc12`: 0.303% (inactive).
The same measure, in the same setting: next, `CCCCCCCC(=O)Oc1c(Br)cc(C#N)cc1Br`: -10.9% (inactive); `CCN(CC)CC(=O)Nc1c(C)cccc1C(=O)OC`: 0.56% [at 42.5 µM, active compounds read high] (inactive).
On the same count and under the same terms, next, `CC(C)N=C=NC(C)C`: 0.731% (inactive); `CC1CCCO1` (configuration not stated): -1.59% (inactive).
Regarding `[Cl][Nd]([Cl])[Cl]`, the “activity change” value is 4.37% (inactive).
Same read-out and setting: with `CC1=CC[C@@]23C[C@@H]1C(C)(C)[C@@H]2CC[C@H]3C` the figure was -0.174% (inactive); with `COc1ccc(/C=C/C(=O)c2ccc(OC)cc2OC)cc1`, 3.69% [at 42.5 µM, active compounds read high] (inactive).
As to `CCNc1nc(N)nc(Cl)n1`, the “activity change” value is -0.0329% (inactive).
Same read-out and setting: with `COC(CC(C)CCCC(C)(C)O)OC` (configuration not stated) the figure was -1.49% (inactive); with `CC(=O)NNC(C)=O`, 8.53% (inactive); with `Nc1ccn([C@H]2CS[C@@H](CO)O2)c(=O)n1`, -0.541% (inactive).
Still for that read-out and setting: with `Nc1ccc(S(=O)(=O)NCc2ccccc2)cc1` the figure was 3.57% [at 42.5 µM, active compounds read high] (inactive); with `CCN(CC)C(=O)N1CCN(C)CC1`, 0.252% [at 42.5 µM, active compounds read high] (inactive); with `CC(C)(C)S`, 0.353% (inactive).
With `CCOC(=O)N1CCC(Nc2ccc(Cl)cc2N)CC1`, the “activity change” value is 5.64% [at 42.5 µM, active compounds read high] (inactive).
On the same count and under the same terms, with `CC(=O)OCC(=O)[C@@]1(OC(C)=O)[C@@H](C)C[C@H]2[C@@H]3C[C@H](F)C4=CC(=O)C=C[C@]4(C)[C@@]3(F)[C@@H](O)C[C@@]21C` the figure was 0.106% [at 42.5 µM, active compounds read high] (inactive); with `CCCCCCOC(=O)CCCCC`, -1.49% (inactive); with `CC/C=C\C/C=C\C/C=C\CCCCCCCC(=O)OCC`, 0.334% (inactive).
Same read-out and setting: with `O=C(O)CCC(=O)OC[C@@H](NC(=O)C(Cl)Cl)[C@H](O)c1ccc([N+](=O)[O-])cc1` the figure was 0.12% [at 42.5 µM, active compounds read high] (inactive).

Test system in another experiment: not listed separately
Description: qHTS assay to identify small molecule antagonists of the sonic hedgehog signaling (Shh) pathway (AID 1259369). Further: nearly all actives have a fitted effect of over 45% in size. Further: potency means the concentration at half of the fitted maximal effect. The note with it: NIH/3T3 Gli1-Luc reporter, Shh antagonist, luminescence 24 h; series mostly up to 92.4 µM; activity change, negative = inhibition: at the top concentration. In outline:
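Cells are plated and held 4hr at 37 C, compounds (DMSO) are pinned in, conditioned medium is added to stimulate the pathway, and after 24hr luciferase reagent is added for 30min before luminescence is read.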
As for `Cc1cccc(C)c1NC(=O)c1cc(S(N)(=O)=O)c(Cl)cc1O`, the “activity change, negative = inhibition” value was 13.8% [at 42.5 µM] (inactive).
Consider `CCCCCCCCCCCCCOC(=O)CCSCCC(=O)OCCCCCCCCCCCCC`, for which the activity change, negative = inhibition is 8.97% [at 19 µM] (inactive).
Same read-out and setting: next, `CC(=O)N[C@@H](Cc1ccc(O)cc1)C(=O)O`: 18.7% [at 42.5 µM] (inactive).
The same measure, in the same setting: with `CCCCCC` the figure was -8.79% (inactive); with `Cc1ccccc1S(N)(=O)=O`, -9.56% (inactive).
On the same count and under the same terms, next, `CCN(CC)CCOC(=O)C(c1ccccc1)c1ccccc1`: 3.43% [at 42.5 µM] (inactive); `O=S(=O)(O)CO`: 1.76% (inactive).
For `CC(=O)OCC1=C(C(=O)O)N2C(=O)[C@@H](NC(=O)CSc3ccncc3)[C@H]2SC1`, the “activity change, negative = inhibition” value was 17.4% [at 42.5 µM] (inactive).
For `O=C(O)CN1C(=O)c2cccc3cccc(c23)C1=O`, the “activity change, negative = inhibition” value is 9.89% [at 42.5 µM] (inactive).
Same read-out and setting: with `SCCc1cnccn1` the figure was -5.39% (inactive).
Still for that read-out and setting: with `COc1ccc(C)cc1` the figure was -4.1% (inactive).
As to `CC(C)c1ccc(C(=O)N=C(N)N)cc1S(C)(=O)=O`, the “activity change, negative = inhibition” value is 5.48% [at 42.5 µM] (inactive).
Still for that read-out and setting: next, `O=C1OC(=O)c2c(Br)c(Br)c(Br)c(Br)c21`: 7.41% (inactive); `C1CCCCC1`: 2.2% (inactive).
On the same count and under the same terms, with `O=C(O)CCS` the figure was 18.7% (inactive); with `O=C(O)CCCc1c[nH]c2ccccc12`, 0% (inactive).
In the case of `CCCCCCCC(=O)Oc1c(Br)cc(C#N)cc1Br`, the Potency was 27.2 µM (active).
Consider `CCN(CC)CC(=O)Nc1c(C)cccc1C(=O)OC`, for which the “activity change, negative = inhibition” value is 65.1% [at 42.5 µM] (inactive).
For the compound `CC1CCCO1` (configuration not stated), the “activity change, negative = inhibition” value is 4.96% (inactive).
Consider `[Cl][Nd]([Cl])[Cl]`, for which the “activity change, negative = inhibition” value was -30.4% (inactive).
The same measure, in the same setting: next, `CC1=CC[C@@]23C[C@@H]1C(C)(C)[C@@H]2CC[C@H]3C`: -12.9% (inactive); `CCNc1nc(N)nc(Cl)n1`: -27.4% (inactive); `COC(CC(C)CCCC(C)(C)O)OC` (configuration not stated): 0.532% (inactive).
On the same count and under the same terms, with `CC(=O)NNC(C)=O` the figure was 0.93% (inactive).
The same measure, in the same setting: with `Nc1ccn([C@H]2CS[C@@H](CO)O2)c(=O)n1` the figure was 12.6% (inactive); with `Nc1ccc(S(=O)(=O)NCc2ccccc2)cc1`, -0.653% [at 42.5 µM] (inactive); with `CCN(CC)C(=O)N1CCN(C)CC1`, 26.7% [at 42.5 µM] (inactive).
As to `CC(C)(C)S`, the “activity change, negative = inhibition” value is 25.4% (inactive).
`CCOC(=O)N1CCC(Nc2ccc(Cl)cc2N)CC1`: the Potency is 2.98 µM (active).
For the compound `CCCCCCOC(=O)CCCCC`, the “activity change, negative = inhibition” value is 13.1% (inactive).
With `O=C(O)CCC(=O)OC[C@@H](NC(=O)C(Cl)Cl)[C@H](O)c1ccc([N+](=O)[O-])cc1`, the “activity change, negative = inhibition” value was 20.1% [at 42.5 µM] (inactive).

The target in a further experiment is Estrogen receptor beta (Homo sapiens) (UniProt Q92731). Description: qHTS assay to identify small molecule agonists of the estrogen receptor beta (ER-beta) signaling pathway (AID 1259377; active means well fitted activation curve with a large enough effect in the signal ratio in the repeat runs, not every such curve was filed as active; the % refers to the signal ratio). To be noted: ER-beta-UAS-bla HEK293T, beta-lactamase FRET ratio, 16 h; series mostly up to 92.4 µM; activation: at the top concentration. In outline:
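ER-beta-UAS-bla HEK293T (GripTite) cells carrying a UAS-driven beta-lactamase reporter, in medium with 2% charcoal-stripped FBS, were exposed to compounds for 16 hr at 37C; LiveBLAzer B/G FRET substrate was then added and fluorescence read after 2 hours at room temperature.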
In the case of `Nc1nc(-c2ccc([N+](=O)[O-])cc2)cs1`, the “activation” value is 0.737% (inactive).
Same read-out and setting: with `Cc1cccc(C)c1NC(=O)c1cc(S(N)(=O)=O)c(Cl)cc1O` the figure was 1.18% [at 42.5 µM] (inactive); with `CCCCCCCCCCCCCOC(=O)CCSCCC(=O)OCCCCCCCCCCCCC`, -0.464% [at 19 µM] (inactive).
On the same count and under the same terms, with `CC(=O)N[C@@H](Cc1ccc(O)cc1)C(=O)O` the figure was -2.45% [at 42.5 µM] (inactive); with `CCN(CC)CCOC(=O)C(c1ccccc1)c1ccccc1`, 3.65% [at 42.5 µM] (inactive).
As to `CC(=O)OCC1=C(C(=O)O)N2C(=O)[C@@H](NC(=O)CSc3ccncc3)[C@H]2SC1`, the “activation” value is -1.55% [at 42.5 µM] (inactive).
Same read-out and setting: next, `SCCc1cnccn1`: 9.42% (inactive).
For the compound `OCC(CO)n1cnc(-c2ccc(F)cc2)c1-c1ccnc(Oc2ccccc2)n1`, the “activation” value is 0.961% (inactive).
On the same count and under the same terms, next, `Cc1ccc2nc(N)[nH]c(=O)c2c1Sc1ccncc1`: -2.09% [at 42.5 µM] (inactive).
On the same count and under the same terms, next, `O=C(O)CCCc1c[nH]c2ccccc12`: -3.22% (inactive); `CCN(CC)CC(=O)Nc1c(C)cccc1C(=O)OC`: -1.8% [at 42.5 µM] (inactive).
Still for that read-out and setting: with `[Cl][Nd]([Cl])[Cl]` the figure was -2.8% (inactive); with `CC1=CC[C@@]23C[C@@H]1C(C)(C)[C@@H]2CC[C@H]3C`, -1.11% (inactive).
Turning to `Nc1ccc(S(=O)(=O)NCc2ccccc2)cc1`, the “activation” value is -3.65% [at 42.5 µM] (inactive).
Same read-out and setting: next, `CCN(CC)C(=O)N1CCN(C)CC1`: -0.186% [at 42.5 µM] (inactive); `CC(=O)OCC(=O)[C@@]1(OC(C)=O)[C@@H](C)C[C@H]2[C@@H]3C[C@H](F)C4=CC(=O)C=C[C@]4(C)[C@@]3(F)[C@@H](O)C[C@@]21C`: -0.308% [at 42.5 µM] (inactive).
The same measure, in the same setting: with `CC/C=C\C/C=C\C/C=C\CCCCCCCC(=O)OCC` the figure was -2.42% (inactive).
